Results on 60 sequences are retold here after the OligoGym collection.

Among the targets are LHX3; LHFPL4; LHFPL5; LHX9; LIG4; LILRB3; LIMK2; LILRA4; LIPA; LIPK; LMO4; LITAF.
Holding throughout (test): pooled miR-30 sensor sort-seq; sequence = guide strand
What all share (conditions): shRNA
Further: reference of the scale not given here.

With TGCACTTGAGACACTTGCTGTG, in the assay with LHX3, the sensor-assay potency score (higher = more potent) is -0.126.

As for TTCCGCATGTAGTGCTCGTGGT, the sensor-assay potency score (higher = more potent) with LHFPL4 was -0.829.

Consider TTCTGGTTGAGTCAGTGTGGGC, for which, in the assay with LHFPL5, the sensor-assay potency score (higher = more potent) was -1.68.

On to AAGTCGGTGAAGGAGCCCCGGC, for which the sensor-assay potency score (higher = more potent) in the assay with LHFPL4 was -1.53.

Regarding TTTCATGGTCCGGAGCTGGTGA, in the assay with LHX9, the sensor-assay potency score (higher = more potent) was -0.253.

ATCTTGTAGACCGTAGCCGTGT: the sensor-assay potency score (higher = more potent) with LHFPL4 is -0.823.

In the case of TTTTAGATCATTAAGTCTCATA, the sensor-assay potency score (higher = more potent) with LIG4 is -0.76.

Consider TTAGTCATCTTTGAGTCAGGTG, for which the sensor-assay potency score (higher = more potent) with LILRB3 was -0.0536.

Consider ATGAACTTGAGCACATTGGGGT, for which the sensor-assay potency score (higher = more potent) in the assay with LIMK2 was -0.105.

Turning to TAGTTTGCTGACTAACACCAAG, the sensor-assay potency score (higher = more potent) with LIG4 was -1.17.

Turning to TTGATTGTTGAGAAGTCTGTTG, the sensor-assay potency score (higher = more potent) with LILRB3 was -0.405.

With TAGCATCTGAATGTACCCCTGT, the sensor-assay potency score (higher = more potent) with LILRA4 stood at 0.139.

For the sequence TTGTGTGCACCGTAGCACCTGT, in the assay with LILRB3, the sensor-assay potency score (higher = more potent) is -0.532.

As for TTGCTGACTAACACCAAGCTTT, the sensor-assay potency score (higher = more potent) with LIG4 is -0.307.

Consider TTTATATACATCTCCATCTTTG, for which the sensor-assay potency score (higher = more potent) with LIG4 is -1.01.

Turning to TTATGCAGTCGGTACTCCTGGG, in the assay with LILRB3, the sensor-assay potency score (higher = more potent) was -0.343.

TAACACAAAACTCTACATCTTC had a sensor-assay potency score (higher = more potent) with LIG4 of 0.104.

For the sequence TTCCGTCTAAGGGTCAAGCTGT, the sensor-assay potency score (higher = more potent) in the assay with LILRB3 is -0.222.

For the sequence TTCCTTTCTGTAAACATCTTGG, in the assay with LIG4, the sensor-assay potency score (higher = more potent) is -0.486.

Take TTTATTGTTACATTTGGCCTTA: the sensor-assay potency score (higher = more potent) in the assay with LIG4 is 0.231.

For the sequence TGACTGTCCAGCTCCACCCTGT, in the assay with LILRB3, the sensor-assay potency score (higher = more potent) was -0.563.

TAGCTTTTTATTATTAACCATC: in the assay with LIG4, the sensor-assay potency score (higher = more potent) was -1.43.

Regarding TGCTGTGACGCTGACGTCGGAG, in the assay with LILRB3, the sensor-assay potency score (higher = more potent) is -0.552.

In the case of TATTAGTCATCTTTGAGTCAGG, in the assay with LILRB3, the sensor-assay potency score (higher = more potent) was -0.452.

Regarding TTTCTTTCGTCCACACACTTGA, the sensor-assay potency score (higher = more potent) with LIMK2 came out at 0.0479.

For the sequence TTTATGCAGTCGGTACTCCTGG, the sensor-assay potency score (higher = more potent) with LILRB3 was -0.617.

TTGTGTGCGCCGTAGCATCTGT: the sensor-assay potency score (higher = more potent) with LILRA4 is -0.739.

On to TTTCTCTGGTCAGATGTCCTGT, for which the sensor-assay potency score (higher = more potent) with LILRB3 is -0.223.

In turn, TTCTTCAGGAGTCTGCTCGTTA gave a sensor-assay potency score (higher = more potent) with LIG4 of 0.109.

Regarding TACAGCACACCAATGAACTTGA, the sensor-assay potency score (higher = more potent) in the assay with LIMK2 is -0.145.

TAGCCGTAGCATCTGAATGTAC: the sensor-assay potency score (higher = more potent) with LILRA4 was -0.777.

Regarding TATGCAGTCGGTACTCCTGGGC, the sensor-assay potency score (higher = more potent) with LILRB3 was -0.223.

As to TTTTCATAGCCGTAGCATCTGA, the sensor-assay potency score (higher = more potent) with LILRA4 is -1.2.

Consider TACTTGATGGTGACCTTCCCTT, for which the sensor-assay potency score (higher = more potent) with LIMK2 is -0.173.

For the sequence TTCTCTCCTGAGGTCACCGTGG, the sensor-assay potency score (higher = more potent) with LILRA4 is -1.07.

Consider TTTCTGTAAACATCTTGGCTTC, for which the sensor-assay potency score (higher = more potent) with LIG4 is -0.577.

As to TTGTTGAGAAGTCTGTTGCTTT, the sensor-assay potency score (higher = more potent) with LILRB3 was -0.0209.

Turning to TAAAAGGTCGTTTACTTGCTGT, in the assay with LIG4, the sensor-assay potency score (higher = more potent) was -0.0412.

As for TTTGGGTAGGTTTTCTGCCTGC, the sensor-assay potency score (higher = more potent) with LILRA4 was -0.143.

In the case of TAATGGAGGAAGCATCTTCTAC, the sensor-assay potency score (higher = more potent) in the assay with LILRA4 is -1.03.

As to TAGTCCACTGACATACTCTGGT, the sensor-assay potency score (higher = more potent) with LIG4 was 0.198.

In the case of TCCTCAATCAGAGTGAACCTGC, in the assay with LILRA4, the sensor-assay potency score (higher = more potent) is -0.933.

Consider TTGATCTCAGACGCAACGGGGG, for which, in the assay with LILRA4, the sensor-assay potency score (higher = more potent) was -1.08.

In the assay with LILRA4, AATCTGACTTCTTTTGTGCTGG registered a sensor-assay potency score (higher = more potent) of 0.00913.

Take TCCTTGTACAGAGTGTATCTGA: in the assay with LILRA4, the sensor-assay potency score (higher = more potent) is -0.799.

On to TAGGTTTTCTGCCTGCACCCGG, for which the sensor-assay potency score (higher = more potent) with LILRA4 was -0.532.

As for TACAAAGTAGTATTCGCCCTGC, the sensor-assay potency score (higher = more potent) in the assay with LIPA was -0.272.

Regarding TTGACGTCGTAGACATCTGCAA, in the assay with LIPA, the sensor-assay potency score (higher = more potent) was -0.272.

With TATTTAACTGTGACAACTGGAG, the sensor-assay potency score (higher = more potent) with LIPK is -0.414.

For TAGTGGATTGCTCTGAAGTGAA, the sensor-assay potency score (higher = more potent) with LMO4 was -0.987.

In the case of TTGTTGTAACATCATACTCTTC, the sensor-assay potency score (higher = more potent) with LIPK was -0.891.

For the sequence TATCTTAATCTTTTTAGCCAGT, the sensor-assay potency score (higher = more potent) in the assay with LIPK was -0.586.

In the case of TAGGTCTTGGTAAATTTCCTGA, the sensor-assay potency score (higher = more potent) with LIPK is -0.456.

Consider TATTGTAAGGAAATGATGCTGC, for which the sensor-assay potency score (higher = more potent) with LIPA came out at 0.625.

As to TGGTGTAACAGGACGTGCCGAT, the sensor-assay potency score (higher = more potent) in the assay with LMO4 was -0.601.

On to TTTGTCACCAAACAACACCTTA, for which, in the assay with LIPK, the sensor-assay potency score (higher = more potent) is -0.763.

Regarding TTTGTCTCCAAATAAGTCCTTA, the sensor-assay potency score (higher = more potent) in the assay with LIPA was -0.0541.

Turning to TAATTGGATTGTTATTGGGGAT, the sensor-assay potency score (higher = more potent) with LITAF was -0.833.

In the case of TAACTGTTAACAGCCACTGTCT, in the assay with LITAF, the sensor-assay potency score (higher = more potent) is -0.461.

For the sequence TTATAGGACAGCTGACTCACGA, in the assay with LITAF, the sensor-assay potency score (higher = more potent) stood at 0.0157.
